DRD3 agonist – activates the human D3 dopamine receptor | P35462 | D3R DiscoveRx beta-arrestin cells, luminescence, 90 min | max activation, % | 410,000 compounds, 0.58% hits; in the data active means max activation above about 30%; further: 0% is about no effect
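Cells at 1500/well, incubated overnight, then treated with pinned compounds (dopamine as control) for 90 min at 37 degrees C. DiscoveRx reagent added for 30 - 60 minutes at room temperature; luminescence read.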
TDP1 cell noCPT – qHTS for Inhibitors of human tyrosyl-DNA phosphodiesterase 1 (TDP1): qHTS in cells in absence of CPT; DT40 Tdp1-/- hTDP1 cells, no CPT, ATP luminescence, 48 h; Potency, µM (top dose mostly 46.2 µM), for the others: at the top dose activity change, negative = growth inhibition, usual class: inhibitors; 420,000 compounds, 15% hits; AID 686978, 2013; further: potency means the concentration at half of the fitted maximal effect; on the % scale 0 is the no-effect control and ±100 the full control effect; nearly all actives have a fitted effect of over 55% in size
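DT40 Tdp1-/-;hTDP1 cells, no CPT (DMSO vehicle only), 400 cells/well; compounds pin-transferred; ≥48 hr, 37 °C; CellTiter-Glo 30 min RT dark, luminescence read.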
DRD3 antagonist – antagonists of human D3 dopamine receptor | D3R cells, DiscoveRx beta-arrestin luminescence, antagonist mode; hits give low values | max response, negative = inhibition, % | P35462 | 360,000 compounds, 2.5% hits; in the data active means max response below about -50%; inconclusive means no clear call, values can overlap the other calls; further: on the % scale 0 is the no-effect control and ±100 the full control effect
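Cells plated overnight at 1500 cells/well, then exposed to library compounds with dopamine controls for 90 minutes at 37 degrees C. DiscoveRx reagent added for 30–60 minutes at room temperature; luminescence read, quantitative HTS format.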
ClpP mod – qHTS Assay for Activators of ClpP; ATP-dependent Clp protease proteolytic subunit (Bacillus subtilis (strain 168)), P80244; purified B. subtilis ClpP, FRET peptide cleavage, 20 min; Potency, µM (titrated, usually from 57.5 µM), without a hit: at the top dose activity change, negative = active; 340,000 compounds, 1.9% hits; AID 651965, 2013; active means well fitted falling curve with a large enough effect; inconclusive means small, poorly fitted or top-dose-only effect; inactive means no such curve, though single readings can be large or run the other way; further: potency means the concentration at half of the fitted maximal effect; the source files actives as falling curves though it sought activators and does not explain the sign; nearly all actives have a fitted effect of over 65% in size
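Buffer: 100 mM Tris/HCl pH8, 100 mM KCl, 0.05% low protease BSA, 2.5% glycerol, 0.01% Tween-20. ClpP 10 microg/mL final; 20 min RT; delta FRET normalized to ADEP and DMSO controls.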
IL-1B inflam inh – inhibitors of inflammasome signaling (IL-1 beta secretion). THP-1 LPS/ATP IL-1B secretion, AlphaLISA, 16 h; hits give low values. AID 743279. 360,000 compounds, 4.7% hits. activity change, % at 57.5 µM; in the data active means activity change below about -50%; inconclusive means mostly about -30% to -49%; further: on the % scale 0 is the no-effect control and ±100 the full control effect
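THP-1 cells pretreated 1 hr with compounds (up to 57.5 uM final), then stimulated with LPS (250 ng/mL final) plus ATP (1.25 mM final); secreted IL-1B measured by AlphaLISA after 16 hr, decreased signal indicating inhibition.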
TDP1 cell CPT – growth inhibition of DT40 Tdp1-/-;hTDP1 cells with camptothecin (screen for TDP1 inhibitors); 420,000 compounds, 12% hits; chicken DT40 Tdp1-/-;hTDP1 cells + 20 nM CPT, ATP luminescence, 48 h; Potency, µM (highest dose often 46.2 µM), inactives show at the highest dose activity change, negative = growth inhibition, usual class: inhibitors; further: potency means the concentration at half of the fitted maximal effect; on the % scale 0 is the no-effect control and ±100 the full control effect; nearly all actives have a fitted effect of over 55% in size
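Chicken DT40 Tdp1-/- cells stably complemented with human TDP1 were seeded at 400 cells/well in medium containing 20 nM camptothecin, exposed to pin-transferred compounds, and grown at 37 °C for at least 48 hr. Viability was read as ATP luminescence.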
Numbers without * were called inactive; ? = inconclusive; · = not tested or not shown. An excerpt weighted towards active compounds, which were near 21% of everything screened. Unless noted, the call rests on the fitted dose curve; in most records, active means well fitted inhibition curve with a large enough effect; inconclusive means small, poorly fitted or top-dose-only effect; inactive means flat fitted curve, though single readings scatter.

SMILES	DRD3 agonist	TDP1 cell noCPT	DRD3 antagonist	ClpP mod	IL-1B inflam inh	TDP1 cell CPT
O=C(Cc1cccc2ccccc12)Nc1ccccc1	-6	?	-17	·	-7	23µM*
Cc1cccc(-n2c(=O)c3c(c4cc(C)ccc4n3C)n(CC(=O)NCCC3=CCCCC3)c2=O)c1	6	?	·	?	·	?
COc1ccc(OC)c(C2C=C(c3ccc(C)c(C)c3)Nc3nnnn32)c1 (stereo not drawn)	5	2.3µM*	0	1%	22	4.6µM*
CCn1c(SCC(=O)N2CCCCCC2)nc2ccccc2c1=O	-6	?	7	·	-11	21µM*
CCc1nc2sc3c(O)cc(=O)[nH]c3c2cc1C	1	12µM*	-17	·	-7	?
COCCn1c(SCC(=O)Nc2ccc(OC)cc2OC)nc2ccccc2c1=O	3	3%	-3	-1%	5	-18%
Nc1ccc(C23CC4CC(CC(O)(C4)C2)C3)cc1	0	-17%	-50*	-3%	-16	-15%
CCSc1nc2ccccc2c(OCc2cc(C(=O)OC)ccc2OC)c1C(=O)OC	2	?	·	-9%	·	18µM*
CC(=O)OCCNc1cc(SCc2ccco2)c2nonc2c1[N+](=O)[O-]	-1	18µM*	?	-2%	-52*	?
Cc1noc(C)c1C(=O)N1CCC2(CCCN(C(=O)Nc3ccccc3)C2)CC1	·	-2%	·	·	·	16%
CC1C(=O)N(Cc2cn(CCC3OCCO3)nn2)CCS(=O)(=O)N1Cc1ccc(-c2ccncc2)cc1 (stereo not drawn)	3	-1%	35	-5%	19	-8%
Cc1ccccc1CC(=O)Nc1ccc2c(c1)c(=O)n(C)n2-c1ccccc1F	-6	-23%	-20	4%	-13	?
CCN1CCc2nc3sc(C(=O)c4ccccc4)c(N)c3cc2C1	-3	3.7µM*	·	-6%	·	2.6µM*
NS(=O)(=O)c1cc(C(=O)NCC2CCCCC2)ccc1Cl	-2	?	-8	·	6	-21%
Cc1ccc(CNC(=O)c2cc(Sc3ccc(F)cc3F)nc3ccccc23)cc1	-8	-23%	·	?	·	-27%
CCOC(=O)c1[nH]c(C)c(CCC(=O)N2CCN(c3cccc(OC)c3)CC2)c1C	6	?	·	-1%	·	?
O=C(CCCCCn1c(=O)[nH]c2ccccc2c1=O)NCCc1ccccc1	-12	0.46µM*	·	32µM*	·	0.29µM*
COc1ccc(C(=O)NC(=S)NNC(=O)Cc2cccs2)cc1	1	?	-67*	1%	20	?
COc1ccccc1NS(=O)(=O)c1cc(NC(=O)Nc2ccc(Cl)cc2Cl)ccc1N1CCCCC1	9	?	-1	-2%	-5	?
O=C(NCc1ccccc1)c1ccc(Oc2ccc(C(=O)NCc3ccccc3)cc2)cc1	4	16µM*	-7	-2%	7	?
CCc1c(C)nc(Nc2nc(C)c3ccc(OC)cc3n2)[nH]c1=O	14	16µM*	7	-7%	-76*	?
O=C(NCCCN1CCc2ccccc2C1)Nc1ccc(Cl)cc1	-38	-27%	-92*	-1%	-55*	16µM*
COc1ccc(CN(C)C(=O)CNC(=O)c2ccc3ccccc3c2)c(OC)c1	4	?	-5	·	-17	-25%
CCOc1ccc2[nH]cc(S(=O)(=O)c3ccc(F)cc3)c(=O)c2c1	1	9.2µM*	-14	-15%	30	9.2µM*
COCCNC(=O)c1cc2c(=O)n3cccc(C)c3nc2n(Cc2ccncc2)c1=N	-2	?	-12	28%	-5	?
SMILES	DRD3 agonist	TDP1 cell noCPT	DRD3 antagonist	ClpP mod	IL-1B inflam inh	TDP1 cell CPT
Cc1ccc(NC(=O)c2cc3c(s2)CCC3)cc1S(=O)(=O)N1CCOCC1	-7	?	30	?	?	?
COc1ccc(C2C=CC(=O)CC2)c(OC)c1 (stereo not drawn)	2	?	2	3%	-76*	?
COc1ccccc1C(=O)NCC(=O)OCC(=O)c1cccc2ccccc12	-3	?	-7	1%	38	?
COc1cc(C2c3cc4c(cc3C(O)C3COCC23)OCO4)cc(OC)c1OC (stereo not drawn)	-18	?	7	·	64	?
O=C(Nc1ccccc1)Nc1ccc(Cl)nc1Cl	-8	?	-4	·	-79*	?
Cc1ccc(NC(=O)C2CCN(C(=O)OC(C)(C)C)CC2)cc1S(=O)(=O)N1CCCCC1	-13	-51%	14	1%	-5	?
COc1ccc(NC(=O)CCNS(=O)(=O)c2ccc3c(c2)CC(C)N3C(C)=O)cc1 (stereo not drawn)	4	1%	-4	-1%	-1	-5%
COc1ccccc1N1CCN(/N=C/c2ccc([N+](=O)[O-])cc2)CC1	5	?	0	-1%	-14	?
Cc1cc(=O)n2[nH]c(C)c(-c3ccc(Cl)cc3)c2n1	-11	?	-24	?	1	23µM*
N#Cc1ccc(OCC(=O)N2CCN(S(=O)(=O)c3ccc(Cl)s3)CC2)cc1	-4	?	-5	-1%	?	16µM*
COc1ccc2[nH]c3c(c2c1)CCN1C(=O)N([C@@H](C)C(=O)NCc2ccccc2OC)C(=O)[C@]31C	-17	?	14	-1%	-8	?
Fc1ccccc1C1c2cccn2CCN1C(=S)Nc1cccc(Br)c1 (stereo not drawn)	-2	16%	-4	·	0	-2%
CCOc1ccc2nc(NC(=O)CSc3nc4cccnc4n3C)sc2c1	4	3.3µM*	10	1%	-11	8.2µM*
Cc1ccc(S(=O)(=O)N[C@@H](CC(C)C)C(=O)N2CCC(C(=O)N[C@@H](Cc3ccccc3)C(=O)O)CC2)cc1	1	?	-13	2%	-18	?
Cc1sc2ncnc(OCC(=O)N3CC(=O)Nc4ccccc43)c2c1C	7	-10%	3	0%	49	3%
C/C(=N\Nc1nc(N)cc(Cl)n1)c1cccc(N)c1	-2	?	?	-11%	-3	?
O=C(/C=C\c1ccc(-c2ccccc2)o1)c1ccccc1	-6	?	-27	-28%	-92*	?
CC(C)C[C@@H](C(=O)NC1CC1)N1C(=O)N2CCc3c([nH]c4ccccc34)[C@@]2(C)C1=O	9	?	9	-4%	9	?

High-throughput results deposited in PubChem by National Center for Advancing Translational Sciences (NCATS).
